# Experimental data reported in PubChem BioAssay.
# Active and inactive are the calls of the source.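 How the source made its calls, unless noted: active means NADPH fluorescence slope more negative than the mean of all samples by about 3 SD, 99.7% confidence; inactive means the rest.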
# Key:
# [1] = inhibitors of TNFa-induced NFkB p65 translocation, primary screen, imaging, HUVEC, MLSMR starter and 10KST1 sets (AID 438;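 active means inhibition above 20% together with a positive visual image hit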;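 further: compound added about 3h40 before a 20 min TNFalpha stimulation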;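 on inhibition: signal is the nuclear over cytoplasmic p65 intensity ratio per well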); conditions: HUVEC TNFa-induced p65 nuclear translocation; cell count: measured here: nuclei count (cytotoxicity indicator), at 2.08 µM; inhibition: at 2 µM, stronger effect = higher value, 0% TNFa-plus-vehicle, 100% no-TNFa wells
# [2] = reduction of polyQ htt aggregates in cells – imaging, exon1htt(103Q)mCFP cells, high-content imaging, primary screen (AID 483;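 active means visual image review flags a hit and inhibition of aggregation exceeds 20%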;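 further: compound exposure lasted 3 days before fixation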;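 on nuclei count: percent of the per-plate median nuclei count of sample wells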); conditions: exon1htt(103Q)mCFP cell line, aggregate imaging, at 2 µM; inhibition of aggregation: stronger effect = higher value; nuclei count: measured here: cell count, toxicity
# [3] = endothelial E-selectin expression blockers – imaging, HUVEC, immunofluorescence, MLSMR starter and 10KST1 sets, primary screen (AID 487;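 active means visually confirmed hit in the image check and inhibition above 20%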;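 on inhibition: signal is fraction of cell area covered by stained E-selectin grains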;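 on nuclei count: 100% = median nuclei count of all wells on the same plate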); conditions: HUVEC TNFalpha-induced E-selectin immunofluorescence imaging, at 2 µM; inhibition: stronger effect = higher value; nuclei count: measured here: cell number, toxicity
# [4] = target: Voltage-gated potassium channel subunit beta-2 (Rattus norvegicus) (UniProt P62483); test: inhibitors of rat Kvbeta2 reductase activity – biochemical, NADPH fluorescence, primary screen (AID 622;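 active means fluorescence slope higher than the sample average by over 3 SD, cut at about -0.22 in these data, passing the limit was not always enough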;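 further: slope of raw intensity against log time taken from 70 to 1610 s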); conditions: recombinant KvBeta, 4-cyanobenzaldehyde reduction, at 10 µM, stronger effect = higher value
# [5] = target: Voltage-gated potassium channel subunit beta-2 (Rattus norvegicus) (UniProt P62483); test: enhancers of rat Kvbeta2 NADPH turnover – biochemical, NADPH fluorescence, primary screen (AID 623); conditions: Recombinant KvBeta, NADPH fluorescence decrease slope, 10 min; at 10 µM; stronger effect = lower value;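 further: fluorescence intensity change per second fitted from 20 to 320 s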
# [6] = target: Alpha-2C adrenergic receptor (Homo sapiens) (UniProt P18825); test: compounds altering alpha2C-coupled GIRK flux – cell-based, HEK293 alpha2C/GIRK1/2, thallium flux, primary screen (AID 624;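 active means fluorescence slope after compound addition differing from the mean of all screened samples at 99.7% confidence, in either direction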;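 further: slope of fluorescence ratio to pre-addition baseline per second over 15 to 24 s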); conditions: thallium flux BTC fluorescence, at 10 µM, actives lie on both sides
# [7] = blockers of RIG-like receptor reporter activation – cell-based, Sendai virus stimulus, luciferase, 10K MLSCN set, TLR/RLR signaling modifier project, primary screen (AID 602276;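 active means inhibition at or above 50% at 10 µM; inactive means inhibition below 50%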;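 further: firefly luciferase from ISG56 promoter only with Renilla not read in this screen; 0% = Sendai virus plus DMSO and 100% = medium plus DMSO without virus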); conditions: HEK293 RL24 IRF3 luciferase reporter, at 10 µM, stronger effect = higher value
# [8] = TLR3 IRF3 reporter activation blockers – cell-based, poly I:C stimulus, luciferase, 10K MLSCN set, primary screen (AID 602277;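 active means inhibition of the reporter signal at or above 50%; inactive means inhibition below 50%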); conditions: HEK293-TLR3 RL24 IRF3 luciferase reporter, at 10 µM, stronger effect = higher value
# Sequence of Alpha-2C adrenergic receptor (Homo sapiens) (P18825 whole entry, looked up): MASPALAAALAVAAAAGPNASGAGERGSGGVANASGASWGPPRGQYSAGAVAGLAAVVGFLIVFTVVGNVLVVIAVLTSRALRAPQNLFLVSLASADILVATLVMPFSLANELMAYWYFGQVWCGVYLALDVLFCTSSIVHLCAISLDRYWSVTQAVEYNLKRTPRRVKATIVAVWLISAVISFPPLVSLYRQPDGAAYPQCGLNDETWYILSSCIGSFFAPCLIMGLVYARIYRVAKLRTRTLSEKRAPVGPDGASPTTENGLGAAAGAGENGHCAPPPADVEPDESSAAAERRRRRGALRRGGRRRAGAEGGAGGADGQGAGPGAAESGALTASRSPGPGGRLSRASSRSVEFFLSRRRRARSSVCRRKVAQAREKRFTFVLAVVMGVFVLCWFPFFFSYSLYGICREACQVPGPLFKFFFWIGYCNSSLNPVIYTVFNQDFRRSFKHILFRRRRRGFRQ
# Sequence of Voltage-gated potassium channel subunit beta-2 (Rattus norvegicus) (P62483 whole entry, looked up): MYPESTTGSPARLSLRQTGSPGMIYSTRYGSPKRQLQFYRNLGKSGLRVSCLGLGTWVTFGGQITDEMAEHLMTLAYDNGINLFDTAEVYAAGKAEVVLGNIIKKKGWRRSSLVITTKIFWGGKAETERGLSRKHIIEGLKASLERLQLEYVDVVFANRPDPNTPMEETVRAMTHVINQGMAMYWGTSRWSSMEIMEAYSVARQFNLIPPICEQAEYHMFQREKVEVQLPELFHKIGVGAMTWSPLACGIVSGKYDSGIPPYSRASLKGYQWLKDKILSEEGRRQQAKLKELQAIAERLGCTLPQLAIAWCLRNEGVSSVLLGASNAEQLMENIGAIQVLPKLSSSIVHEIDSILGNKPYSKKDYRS
Structure (SMILES),cell count [1],inhibition [1],inhibition of aggregation [2],nuclei count [2] [%],inhibition [3],nuclei count [3] [%],fluorescence slope [4],NADPH fluorescence slope [5],slope [6],inhibition [7],inhibition [8]
Cc1c(NC2=NC3(CCCCC3)Cc3ccccc32)c(=O)n(-c2ccccc2)n1C,716,-5.3% (inactive),6.1% (inactive),101,59.1% (active),72.3,-0.354 (inactive),-6.6e-05 (inactive),0.00622 (inactive),13.1% (inactive),21.6% (inactive)
CCc1nnc(NC(=O)C2CC(=O)N(Cc3ccco3)C2)s1 (stereo not drawn),428,7.3% (inactive),-11.1% (inactive),104,-0.2% (inactive),106,-0.507 (inactive),-6.1e-05 (inactive),0.00457 (inactive),13.8% (inactive),22.1% (inactive)
CC(C)N(Cc1nc(-c2ccc(Cl)cc2)no1)C(=O)CN(C)S(=O)(=O)c1ccc(Cl)cc1,629,-2.8% (inactive),-11.8% (inactive),95.7,-53.8% (inactive),106,-0.467 (inactive),-5.4e-05 (inactive),0.00647 (inactive),20.4% (inactive),25.9% (inactive)
Cn1cc(C(=O)c2ccc(F)cc2)cc1-c1nc2ccccc2n1C,357,-6.3% (inactive),23.1% (inactive),86.8,5.7% (inactive),83,-0.59 (inactive),-4.1e-05 (inactive),0.0041 (inactive),3.11% (inactive),-17.9% (inactive)
CCOC(=O)C1CSC(CC(=O)Nc2ccc(Cl)cc2)C(=O)N1 (stereo not drawn),704,3.9% (inactive),7.4% (inactive),103,-56.7% (inactive),132,-0.325 (inactive),-4.9e-05 (inactive),0.00513 (inactive),-5.63% (inactive),1.5% (inactive)
CCCn1c(OC)nc2c1c(=O)n(C)c(=O)n2C,660,-3.7% (inactive),2.9% (inactive),104,-34.6% (inactive),124,-0.426 (inactive),-5.4e-05 (inactive),0.00615 (inactive),15.2% (inactive),33.4% (inactive)
Cc1ccc(S(=O)(=O)N2CCOCC2)cc1C(=O)Nc1nc(-c2cccnc2)cs1,294,10.3% (inactive),-1.2% (inactive),99.3,-22.3% (inactive),100,-0.527 (inactive),2.5e-05 (inactive),0.00585 (inactive),7.72% (inactive),15.3% (inactive)
Cc1cccc(NC(=O)c2ccc3ccccc3n2)n1,408,-4.5% (inactive),0.8% (inactive),86.6,-50.9% (inactive),95.8,-0.303 (inactive),-1.5e-05 (inactive),0.0061 (inactive),-11.1% (inactive),-91.5% (inactive)
Cc1ccc(C(=O)Nc2ccc(Cl)cn2)cc1S(=O)(=O)N1CCOCC1,568,-10.1% (inactive),-0.1% (inactive),112,-12.7% (inactive),102,-0.503 (inactive),9.5e-06 (inactive),0.00409 (inactive),-6.64% (inactive),-36% (inactive)
O=C1NC(c2cccnc2)C(C(=O)c2cccs2)C(O)(C(F)(F)F)N1 (stereo not drawn),506,-0.3% (inactive),5% (inactive),104,40.4% (inactive),119,-0.363 (inactive),-3.5e-05 (inactive),0.00436 (inactive),-6.6% (inactive),-5.31% (inactive)
CC1(C)NC(=O)N(CC(O)CN2CCCCC2)C1=O (stereo not drawn),658,1.6% (inactive),10.5% (inactive),93.2,36.5% (inactive),109,-0.47 (inactive),-1.7e-06 (inactive),0.00522 (inactive),-4.08% (inactive),-0.921% (inactive)
CCCc1cc(=O)[nH]c(Nc2ccc(OC)c(Cl)c2)n1,238,-0.8% (inactive),17.6% (inactive),88.1,25.7% (inactive),70.9,-0.478 (inactive),-8.5e-06 (inactive),0.00603 (inactive),-1.81% (inactive),46.2% (inactive)
Cc1cc(C(F)(F)F)nc(SCC(=O)NC2=NC(=O)C(C)S2)n1 (stereo not drawn),370,6.1% (inactive),4.5% (inactive),109,19.6% (inactive),99,-0.457 (inactive),-1.9e-05 (inactive),0.00515 (inactive),-20.9% (inactive),-16.9% (inactive)
COCC(=O)Nc1cc(OC)ccc1OC,230,-7% (inactive),8.8% (inactive),87.6,-28.5% (inactive),84.6,-0.501 (inactive),3.1e-05 (inactive),0.0057 (inactive),12.1% (inactive),31% (inactive)
CSCCC(C(=O)Nc1ccc2c(c1)OCO2)N1C(=O)c2ccccc2C1=O (stereo not drawn),632,3.8% (inactive),-16.3% (inactive),96.3,-138% (inactive),107,-0.61 (inactive),-7.2e-06 (inactive),0.006 (inactive),9.29% (inactive),22% (inactive)
CCOc1ccc(S(=O)(=O)n2nc(C)cc2C)c2ccccc12,355,-5.4% (inactive),0.3% (inactive),108,-52.3% (inactive),115,-0.347 (inactive),2e-05 (inactive),0.00571 (inactive),-0.884% (inactive),-17.2% (inactive)
CC(C)CN(C(=O)COC(=O)Cc1n[nH]c(=O)c2ccccc12)C1CCS(=O)(=O)C1 (stereo not drawn),399,1.7% (inactive),14.7% (inactive),96.8,-65.6% (inactive),108,-0.586 (inactive),-1.4e-05 (inactive),0.00565 (inactive),12% (inactive),34.3% (inactive)
c1cc(-c2nc3ccccc3o2)nc(-c2nc3ccccc3o2)c1,426,17% (inactive),-10.7% (inactive),82.8,9.6% (inactive),113,-0.39 (inactive),-5.8e-05 (inactive),0.00362 (inactive),16.6% (inactive),30.1% (inactive)
COc1ccccc1NC(=O)C(C)NS(=O)(=O)c1ccc(F)cc1 (stereo not drawn),331,2.8% (inactive),-6.8% (inactive),108,-22.4% (inactive),100,-0.476 (inactive),-3.4e-05 (inactive),0.00634 (inactive),3.7% (inactive),46.5% (inactive)
Cc1c(C)[n+](=O)c2c(n1[O-])CCCCC2,545,-27.9% (inactive),10.6% (inactive),81.3,36.9% (inactive),63.9,-0.491 (inactive),-4.7e-05 (inactive),0.00652 (inactive),-0.779% (inactive),22.1% (inactive)
CCOC(=O)c1sc(NC(=O)CSc2nnc3c4ccccc4n(CC)c3n2)nc1C,478,1.6% (inactive),6.7% (inactive),106,-6.3% (inactive),110,-0.333 (inactive),-1.9e-05 (inactive),0.00568 (inactive),-6.56% (inactive),7.93% (inactive)
CCc1c(C(=O)N2CCOCC2)csc1C,295,-3.7% (inactive),-15% (inactive),104,-4.5% (inactive),104,-0.409 (inactive),-7.3e-05 (inactive),0.00413 (inactive),-0.247% (inactive),-13.5% (inactive)
CCOC(=O)Cc1cc(=O)n2[nH]c(C)c(-c3ccc(OC)cc3)c2n1,652,-0.3% (inactive),19.2% (inactive),94,0.6% (inactive),102,-0.301 (inactive),1.1e-05 (inactive),0.00404 (inactive),14.2% (inactive),22.5% (inactive)
CN(C)CCCOC(=O)CCc1ccccc1,317,-11.5% (inactive),4.5% (inactive),95.6,-26.3% (inactive),111,-0.312 (inactive),-3.9e-05 (inactive),0.00462 (inactive),-0.368% (inactive),5.94% (inactive)
CCOC(=O)C1(C)NC(c2ccc(OC)c(OC)c2)C2C(=O)N(CC)C(=O)C21 (stereo not drawn),369,-8.4% (inactive),29.1% (inactive),105,-211% (inactive),182,-0.598 (inactive),-9.8e-06 (inactive),0.00547 (inactive),1.25% (inactive),14.3% (inactive)
COc1ccc(-c2cc3ccc(OCc4nn[nH]n4)cc3oc2=O)cc1,399,-17.5% (inactive),5.4% (inactive),81.6,-24.5% (inactive),84.5,-0.00551 (active),1.1e-06 (inactive),0.00437 (inactive),8.69% (inactive),-13% (inactive)
CCc1nnc2sc(-c3cc(-c4ccccc4)nc4ccccc34)nn12,267,5.4% (inactive),7.4% (inactive),87,3.3% (inactive),90.4,-0.436 (inactive),2.9e-06 (inactive),0.00312 (inactive),8.15% (inactive),26.8% (inactive)
Cc1oc(C(=O)O)cc1CSCc1cc(C(=O)O)c(C)o1,403,-9.3% (inactive),-21.1% (inactive),102,-15.5% (inactive),118,-0.508 (inactive),3.2e-05 (inactive),0.00721 (inactive),-20.7% (inactive),-5.67% (inactive)
